# This is a sample that favours compounds with a hit; in the whole collection about 15% have one here.
# Pf growth 48h = inhibits P. falciparum growth in the first generation, 48 h; P. falciparum luciferase growth in erythrocytes, 48 h; Potency, µM (titrated, usually from 28.7 µM), inactives show at the highest dose activity change, negative = inhibition, usual class: inhibitors; actives 5.9% (n = 310,000); AID 504832; also: potency is read from the fitted curve at half-maximal effect; % is scaled to controls: 0 for no effect and ±100 for the full control effect
#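 Parasite viability was followed by luminescence of a genomically integrated firefly luciferase. Cultures held 0.1% parasitemia at 2% hematocrit (final), incubated under 5% CO2 at 37 C.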
# HCV inhibitor = inhibitors of hepatitis C virus infection; actives 3.4% (n = 340,000); Potency, µM (highest dose often 41.8 µM), inactives show at the top dose activity change, negative = inhibition, most hits filed as inhibitors; Huh7.5.1 HCVcc-Cre infection, luciferase reporter, 44 h; also: potency is read from the fitted curve at half-maximal effect; % is scaled to controls: 0 for no effect and ±100 for the full control effect
#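 HCVcc-Cre virus at an moi near 0.5 was added right after compound to cells cultured 4 h from seeding (1,000 cells/well). Luciferase activity was determined 44 h later, 15 min after substrate addition at RT.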
# Pf growth 96h = P. falciparum growth inhibition at 96 hours; AID 504834; Potency, µM (top dose mostly 28.7 µM), for inactives: at the top dose activity change, negative = inhibition, hits mostly inhibitors; P. falciparum luciferase reporter growth, 96 h; actives 6.9% (n = 320,000); also: potency is read from the fitted curve at half-maximal effect; % is scaled to controls: 0 for no effect and ±100 for the full control effect
#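 Two-generation exposure (96 h) targets delayed-death phenotype. Reporter parasites carrying integrated firefly luciferase, in red cells at 2% hematocrit and 0.05% parasitemia final, kept at 37 C, 5% CO2; luminescence loss indicates inhibition.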
# Sm TGR block = inhibitors of Schistosoma mansoni thioredoxin glutathione reductase | Q962Y6 | purified TGR, DTNB reduction, TNB absorbance 405 nm | Potency, µM (highest dose often 114 µM), without a hit: top-dose activity change, negative = inhibition, hits mostly inhibitors | actives 3% (n = 360,000) | AID 485364; also: potency is read from the fitted curve at half-maximal effect; % is scaled to controls: 0 for no effect and ±100 for the full control effect; nearly all actives have a fitted effect of over 60% in size
#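 TGR 20 nM + NADPH 100 uM (dispensed conc.), cpd preinc 15 min RT; start with NADPH (500 uM addition) then DTNB (15 mM addition). Kinetic TNB absorbance, 405 nm filter. Four-parameter Hill fit across titration.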
# HCMV inh = blocks human cytomegalovirus replication | AID 1259415 | actives 4.5% (n = 410,000) | activity change, negative = inhibition, % at 57.5 µM | HFF cells, HCMV-luciferase reporter, 72 h; hits give low values; in the data active = activity change below about -60%; inconclusive = no clear call, values can overlap the other calls; inactive = above about -39%; also: % is scaled to controls: 0 for no effect and ±100 for the full control effect
#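 After 16 h attachment at 37C, HFF cells received test compound and HCMV-luciferase (1 PFU/cell); reporter luminescence read 72 h later, data normalized against buffer-only and known inhibitor Salinomycin.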
# SARS PLpro yeast = blocks SARS-CoV papain-like protease in a yeast assay; S. cerevisiae expressing SARS-CoV PLpro, growth rescue; Potency, µM (top dose mostly 32.9 µM), for inactives: at the highest dose activity, positive = growth rescue, hits mostly activators; actives 0.19% (n = 330,000); calls by dose curve; also: potency is read from the fitted curve at half-maximal effect; 0% is about no effect; nearly all actives have a fitted effect of over 55% in size
# Numbers without * were called inactive; i = inactive; ? = inconclusive; · = no result shown; [ ] = another dose, or the depositor's remark. Unless noted, calls follow the shape of the dose curve; as a rule, active = well fitted curve in the direction sought with a large enough effect; inconclusive = small, poorly fitted or top-dose-only effect, or another doubt; inactive = no such curve, though single readings can be large; an effect the other way counts as inactive or inconclusive.
SMILES,Pf growth 48h,HCV inhibitor,Pf growth 96h,Sm TGR block,HCMV inh,SARS PLpro yeast
Cc1cn(C)c(CC(=O)NCc2cccc(Cl)c2)c1C(=O)O,·,·,·,-10.6%,7.3,·
O=C(CCc1nnc2ccc(NCc3ccco3)nn12)N1CCN(c2ccccc2F)CC1,-5.0%,-5.5%,9.28µM*,?,-26.8,0.3%
COc1ccccc1CNC(=O)c1c(N)n(CCCN2CCOCC2)c2nc3ccccc3nc12,?,·,?,-0.9%,-29.7,?
CC(=O)N1CCCc2cc(S(=O)(=O)N3CCCC(C(=O)Nc4cccc(C)c4)C3)ccc21 (stereo unspecified),-19.7%,?,16.3%,1.4%,0.0,-1.0%
NS(=O)(=O)c1ccc(NC(=O)COC(=O)CNC(=O)C23CC4CC(CC(C4)C2)C3)cc1,-7.6%,8.3%,16.9%,-4.0%,5.7,1.2%
CC(/C=N/NC(=O)CSc1nc(C)cc(C)n1)=C\c1ccccc1,7.2%,-15.8%,?,-8.9%,32.5,-29.3%
CCOC(=O)/C=C/[C@H](CCc1ccccc1)NC(=O)C(F)(F)F,·,·,·,·,-19.5,·
CCC(C)NC(=O)CSc1nc2ccsc2c(=O)n1-c1ccc(OC)cc1 (stereo unspecified),-20.0%,6.1%,11.7µM*,4.0%,-12.4,6.0%
CN(Cc1cccc2ccccc12)C(=O)c1cc(COc2c(F)cccc2F)on1,6.4%,-15.2%,?,0.3%,?,0.6%
COc1cc(C(=O)NCC(c2ccc(N(C)C)cc2)N2CCc3ccccc32)cc(OC)c1OC (stereo unspecified),·,·,·,-17.2%,-33.7,·
Nc1c(C(=O)NCCN2CCOCC2)c2nc3ccccc3nc2n1CCc1ccccc1,9.28µM*,?,-19.0%,-29.7%,?,-3.5%
O=C(Cc1cnc2ncnn2c1)N1CCc2c([nH]c3ccccc23)C1c1ccccc1F (stereo unspecified),-2.8%,7.8%,-8.5%,0.0%,122.5,-1.0%
COc1ccccc1CNC(=O)c1cccnc1,-0.7%,16.4%,11.7µM*,0.0%,-18.4,-1.0%
COc1ccccc1NS(=O)(=O)c1cc(NC(=O)CN2C(=O)NC3(CCCCC3)C2=O)ccc1C,·,12.6µM*,·,·,-5.2,·
COc1cccc(NC(=O)Nc2ccc3nc(N4CCN(C)CC4)cc(C)c3c2)c1,·,·,·,-1.1%,-101.4*,·
NC(=O)C1=C[C@@H](c2ccc(C(F)(F)F)cc2)C[C@@H](OCCCCO)O1,10.7%,44.4%,13.4%,?,-27.7,-2.8%
O=C1CC(=O)Nc2cc(S(=O)(=O)N3CCOc4ccc(Cl)cc43)ccc2N1,29.8%,-4.9%,?,?,-20.4,-1.6%
COc1ccc(C(=O)NCCCN2CCN(CCCNC(=O)c3ccc(OC)c(OC)c3)CC2)cc1OC,15.4%,4.3%,-11.6%,-10.5%,-16.6,-4.1%
CCOc1ccc2nc(C)cc(Nc3ccc(N4CCOCC4)cc3)c2c1,2.08µM*,1.3%[0.335 µM],2.62µM*,-8.0%,·,?
CC(C)C(C(=O)NC1CCCC1)N(CC1CCCO1)C(=O)CNS(=O)(=O)c1ccccc1 (stereo unspecified),-17.4%,2.9%,4.5%,0.2%,36.2,-0.2%
CC1(NC(=O)Nc2cccc3ccccc23)CCS(=O)(=O)C1 (stereo unspecified),11.1%,15.9%,22.8%,-6.5%,-28.8,2.7%
COc1ccccc1CC(=O)N1CCN(S(=O)(=O)c2cccs2)CC1,-15.6%,-13.0%,14.7µM*,0.7%,5.0,5.0%
COc1ccc(OC)c(NC(=O)Cn2c(=O)cc(C)c3c(C)nn(-c4cccc(Cl)c4C)c32)c1,·,·,·,-8.6%,?,·
O=C(NCc1ccccn1)C1CCC(=O)N1C1CCCCC1 (stereo unspecified),·,?,1.85µM*,-5.5%,32.8,0.1%
Cc1nn(CC(=O)Nc2ccc(C(=O)N3CCCCC3)cc2)c(=O)c2ccccc12,25.0%,10.7%,·,-16.6%,-13.6,4.6%
SMILES,Pf growth 48h,HCV inhibitor,Pf growth 96h,Sm TGR block,HCMV inh,SARS PLpro yeast
CCO[C@H]1OC(C(=O)N2CCN(Cc3ccc4c(c3)OCO4)CC2)=C[C@@H](C(C)(C)C)[C@@H]1CCCO,6.57µM*,-11.6%,?,1.0%,8.4,-1.8%
COc1ccc(-c2cc([N+](=O)[O-])ccc2OCC(=O)N(C)CC(=O)Nc2ccc(C)cc2)cc1,6.57µM*,?,9.28µM*,-6.9%,1.1,5.3%
CCN(C)Cc1c(C(=O)N2CCc3ccccc3C2)nc2ccc(Cl)cn12,-0.3%,4.1%,i,35.5µM*,2.0,0.3%
COC(=O)c1cc(S(=O)(=O)N2CCCC2=O)c(Cl)cc1Cl,?,-17.4%,10.4µM*,-2.0%,24.9,-0.6%
Cn1cc(C(=O)Nc2ccc(F)c(F)c2)cn1,26.7%,9.3%,·,-2.9%,22.5,0.8%
Cn1ncc(Cl)c1C(=O)NCc1ccco1,10.2%,1.6%,?,17.8µM*,4.1,-0.9%
COc1ccc(C)cc1Nc1nc2cc(Cl)c(Cl)cc2nc1-n1nc(C)cc1C,·,·,·,-2.4%,8.7,·
CCN(CC)S(=O)(=O)c1cc(NC(=O)C(C)N2CC=C(c3ccccc3)CC2)ccc1C (stereo unspecified),?,11.2µM*,?,-14.9%,-30.0,17.7%
C[n+]1c2ccccc2nc2ccc(NCCO)cc21,0.117µM*,14.1µM*,0.131µM*,10µM*,-80.7*,0.5%
CCOC(=O)C1(Cc2ccccc2C)CCCN(Cc2cn(C)nc2C)C1 (stereo unspecified),6.4%,10.5%,18.7%,-2.4%,?,1.4%
COc1ccc(NS(=O)(=O)c2ccc3ccccc3c2)c2ncccc12,2.94µM*,?,10.9%,6.6%,-92.1*,0.9%
CCOc1ccc(Oc2c(/C=N/NC(=O)COc3ccccc3OC)c(C)nn2-c2ccccc2)cc1,?,12.6µM*,5.22µM*,-2.4%,-18.6,0.5%
CSc1ccc(C(=O)C2CCCN(Cc3cccn3-c3cccnc3)C2)cc1 (stereo unspecified),10.4µM*,14.1µM*,11.4%,?,-31.0,-2.1%
Oc1ccc(Cc2ccc(Cl)cc2)c(O)c1,?,19.8%,-15.0%,29.7%,-62.1*,3.8%
Cc1ccc([N+](=O)[O-])c(C(=O)Nc2cccnc2Cl)c1,11.5%,22.9%,2.6%,-2.2%,-15.1,1.4%
C=C1CC2(OC1=O)c1ccccc1CCc1ccccc12,·,?,·,·,-97.4*,·
CC(=NCc1ccco1)c1c(O)n(Cc2ccccc2)c(=O)[nH]c1=O,-32.6%,-22.7%,?,35.5µM*,-18.5,1.6%
CCOC(=O)c1ccc(N2C(=O)CC(N3CCCC(C)C3)C2=O)cc1 (stereo unspecified),·,14.3%,31.1%,25.1µM*,7.0,-35.9%
